Measured values reported in PubChem BioAssay (NCATS).
Results filed as inconclusive are left out. A call without a number means that no potency is given here. The source made the active and inactive calls. Unless noted, calls come from the whole dose curve; as a rule, active = well fitted curve in the direction sought with a large enough effect; inconclusive = small, poorly fitted or top-dose-only effect, or another doubt; inactive = no such curve, though single readings can be large; an effect the other way counts as inactive or inconclusive.

Columns and labels:
[1] = target: Luciferin 4-monooxygenase (Photinus pyralis) (UniProt P08659); assay: Biochemical firefly luciferase enzyme assay for NPC (AID 624030); note: nearly all actives have a fitted effect of over 70% in size; note: potency is the fitted concentration of half-maximal effect
Sequence of Luciferin 4-monooxygenase (Photinus pyralis) (P08659 whole entry, looked up): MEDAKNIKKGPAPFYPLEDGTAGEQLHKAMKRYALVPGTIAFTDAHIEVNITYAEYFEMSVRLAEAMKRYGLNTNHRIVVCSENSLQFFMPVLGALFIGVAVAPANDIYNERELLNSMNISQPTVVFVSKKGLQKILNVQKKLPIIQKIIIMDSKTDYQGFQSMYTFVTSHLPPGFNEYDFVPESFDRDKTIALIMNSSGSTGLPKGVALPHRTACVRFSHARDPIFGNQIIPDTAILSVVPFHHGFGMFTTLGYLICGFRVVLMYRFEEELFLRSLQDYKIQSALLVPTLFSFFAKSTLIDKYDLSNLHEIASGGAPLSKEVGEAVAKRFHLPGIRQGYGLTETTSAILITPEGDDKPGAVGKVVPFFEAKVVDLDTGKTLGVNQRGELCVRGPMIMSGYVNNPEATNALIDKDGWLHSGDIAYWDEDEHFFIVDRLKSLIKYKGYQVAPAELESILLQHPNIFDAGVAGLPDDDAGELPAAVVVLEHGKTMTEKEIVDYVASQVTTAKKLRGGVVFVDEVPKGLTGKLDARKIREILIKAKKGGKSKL
Method in brief: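 Purified P. pyralis luciferase at 10 nM in 50 mM Tris Acetate (final), luminescence read within 5 minutes of enzyme addition to compounds. Activity normalised to PTC124 versus DMSO; concentration-response curves classed by r2, magnitude and activity.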

[2] = S16 Schwann cell viability assay (CellTiter-Glo assay) (AID 624031);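 note: cellular ATP luminescence as a viability measure; series mostly up to about 58 µM; nearly all actives have a fitted effect of over 70% in size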
Method in brief: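 Native S16 rat Schwann cells in DMEM/10% FBS without phenol red were incubated overnight, then exposed to compounds for 24 h at 37 °C/5% CO2. Viability was read as ATP luminescence (CellTiter-Glo), normalized to no-cell wells and DMSO (0%).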

[3] = S16 Schwann cell PMP22 intronic element firefly luciferase assay (AID 624032); note: nearly all actives have a fitted effect of over 30% in size; note: potency is the fitted concentration of half-maximal effect
Method in brief: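 Rat S16 Schwann cells stably carrying firefly luciferase driven by a PMP22 intronic element, in 10% FBS, treated 24 h at 37 C. ONE-Glo luminescence normalized to PTC124 control and DMSO (0%); curves classed by r2, magnitude and activity.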

[4] = S16 Schwann cell PMP22 intronic element beta-lactamase assay (AID 624044; calls by dose curve; note: nearly all actives have a fitted effect of over 15% in size)
Method in brief: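 Rat S16 Schwann cells with beta-Lac driven by a PMP22 intronic element, compound-treated 24 h at 37 °C. LiveBLAzer FRET B/G read: 460 nm normalized to potassium clavulanate vs DMSO; 535 nm FRET as viability; concentration-effect curves classified.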

[5] = target: Voltage-gated inwardly rectifying potassium channel KCNH2 (Homo sapiens) (UniProt Q12809); assay: qHTS Assay for Small Molecule Inhibitors of the Human hERG Channel Activity (AID 588834);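 note: top concentration of the series differs between compounds; lower thallium flux fluorescence means stronger hERG block; nearly all actives have a fitted effect of over 50% in size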
Sequence of Voltage-gated inwardly rectifying potassium channel KCNH2 (Homo sapiens) (Q12809 whole entry, looked up): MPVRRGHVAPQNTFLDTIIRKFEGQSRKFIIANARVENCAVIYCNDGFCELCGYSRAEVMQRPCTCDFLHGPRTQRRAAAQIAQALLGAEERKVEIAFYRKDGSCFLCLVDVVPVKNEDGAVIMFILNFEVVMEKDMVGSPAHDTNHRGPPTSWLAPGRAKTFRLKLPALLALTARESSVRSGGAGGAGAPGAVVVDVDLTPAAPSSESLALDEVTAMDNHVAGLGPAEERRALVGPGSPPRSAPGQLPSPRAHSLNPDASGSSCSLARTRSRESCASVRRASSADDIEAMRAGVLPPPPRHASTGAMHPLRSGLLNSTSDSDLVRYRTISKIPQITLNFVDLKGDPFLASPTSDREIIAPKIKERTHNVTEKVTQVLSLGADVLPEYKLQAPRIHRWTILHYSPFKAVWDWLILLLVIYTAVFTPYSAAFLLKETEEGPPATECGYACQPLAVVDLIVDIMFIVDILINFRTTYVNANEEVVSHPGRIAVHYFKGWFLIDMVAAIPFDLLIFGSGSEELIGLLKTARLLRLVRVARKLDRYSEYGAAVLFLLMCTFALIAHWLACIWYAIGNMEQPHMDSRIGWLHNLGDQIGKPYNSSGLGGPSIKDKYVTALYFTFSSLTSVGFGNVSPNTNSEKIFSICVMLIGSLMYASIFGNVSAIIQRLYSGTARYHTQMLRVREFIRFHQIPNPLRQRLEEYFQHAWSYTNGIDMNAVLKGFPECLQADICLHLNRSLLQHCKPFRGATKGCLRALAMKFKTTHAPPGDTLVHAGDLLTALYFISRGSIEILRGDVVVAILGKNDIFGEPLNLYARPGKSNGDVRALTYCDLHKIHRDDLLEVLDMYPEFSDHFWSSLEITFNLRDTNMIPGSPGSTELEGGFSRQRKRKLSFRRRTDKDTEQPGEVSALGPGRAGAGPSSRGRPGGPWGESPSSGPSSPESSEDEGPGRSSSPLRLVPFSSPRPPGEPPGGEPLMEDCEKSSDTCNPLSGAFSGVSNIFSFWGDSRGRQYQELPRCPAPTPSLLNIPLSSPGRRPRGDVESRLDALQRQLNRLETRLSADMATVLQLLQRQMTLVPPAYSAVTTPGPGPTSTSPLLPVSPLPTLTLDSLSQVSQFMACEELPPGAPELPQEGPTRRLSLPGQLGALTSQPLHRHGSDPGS
Method in brief: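 Measured: FluxOR fluorescence after thallium stimulation in U2OS cells transduced with hERG by baculovirus. Compounds pre-incubated around 10 min; medium Opti-MEM with 2% FCS. AC50 from Hill equation.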

SMILES | Potency [1] | outcome [2] | Potency [3] | Potency [4] | Potency [5]
COc1cc(C(=O)NS(=O)(=O)c2ccccc2C)ccc1Cc1cn(C)c2ccc(NC(=O)OC3CCCC3)cc12 | 16.1 µM (active) | inactive | inactive | inactive | 
COc1c(N2C[C@@H]3CCCN[C@H]3C2)c(F)cc2c(=O)c(C(=O)O)cn(C3CC3)c12 | inactive | inactive | inactive |  | inactive
CN1c2cc(O)c(N=NC(N)=O)cc2CC1S(=O)(=O)O (centres undefined) | inactive | inactive | inactive | inactive | inactive
COc1ccc(CC2c3cc(OC)c(OC)cc3CC[N+]2(C)CCC(=O)OCCCCCOC(=O)CC[N+]2(C)CCc3cc(OC)c(OC)cc3C2Cc2ccc(OC)c(OC)c2)cc1OC (centres undefined) |  |  |  |  | inactive
CC1(C)O[C@@H]2C[C@@H]3[C@H]4C[C@@H](F)C5=CC(=O)C=C[C@]5(C)[C@@]4(F)[C@@H](O)C[C@]3(C)[C@]2(C(=O)CO)O1 | inactive | inactive | inactive | inactive | 
CCC1=C[C@@H]2CN(C1)Cc1c([nH]c3ccccc13)[C@@](C(=O)OC)(c1cc3c(cc1OC)N(C)[C@@H]1[C@@](O)(C(=O)OC)[C@H](OC(C)=O)[C@]4(CC)C=CCN5CC[C@]31[C@@H]54)C2 | inactive | inactive | 907 nM (active) |  | 
CC[C@H]1CN2CCc3cc(OC)c(OC)cc3[C@H]2C[C@@H]1C[C@@H]1NCCc2cc(OC)c(OC)cc21 | inactive | inactive |  |  | 
O=C(O)CO.[NH2-].[NH2-].[Pt+2] | inactive | inactive | inactive |  | inactive
Cc1nc2ccc(CN(C)c3ccc(C(=O)N[C@@H](CCC(=O)O)C(=O)O)s3)cc2c(=O)[nH]1 | inactive |  |  |  | inactive
